Screens deposited in PubChem by National Center for Advancing Translational Sciences (NCATS).
TDP1 cell noCPT = qHTS for Inhibitors of human tyrosyl-DNA phosphodiesterase 1 (TDP1): qHTS in cells in absence of CPT; 420,000 tested, 15% active; Potency, µM (titrated, usually from 46.2 µM), for inactives: at the highest dose activity change, negative = growth inhibition, usual class: inhibitors; DT40 Tdp1-/- hTDP1 cells, no CPT, ATP luminescence, 48 h; AID 686978, 2013; also: nearly all actives have a fitted effect of over 55% in size
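Readout: luminescence from CellTiter-Glo after 30 min in the dark at RT. Cells: DT40 Tdp1-/- with stable hTDP1, 400/well. Exposure: compounds alone, ≥48 hr, 37 °C.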
TDP1 block = blocks human tyrosyl-DNA phosphodiesterase 1; 350,000 tested, 0.28% active; recombinant TDP1, AlphaScreen DNA substrate cleavage; Potency, µM (highest dose often 130 µM), inactives show top-dose activity change, negative = inhibition, actives largely listed as inhibitors; also: nearly all actives have a fitted effect of over 40% in size
Target sequence (Q9NUW8 whole entry, looked up): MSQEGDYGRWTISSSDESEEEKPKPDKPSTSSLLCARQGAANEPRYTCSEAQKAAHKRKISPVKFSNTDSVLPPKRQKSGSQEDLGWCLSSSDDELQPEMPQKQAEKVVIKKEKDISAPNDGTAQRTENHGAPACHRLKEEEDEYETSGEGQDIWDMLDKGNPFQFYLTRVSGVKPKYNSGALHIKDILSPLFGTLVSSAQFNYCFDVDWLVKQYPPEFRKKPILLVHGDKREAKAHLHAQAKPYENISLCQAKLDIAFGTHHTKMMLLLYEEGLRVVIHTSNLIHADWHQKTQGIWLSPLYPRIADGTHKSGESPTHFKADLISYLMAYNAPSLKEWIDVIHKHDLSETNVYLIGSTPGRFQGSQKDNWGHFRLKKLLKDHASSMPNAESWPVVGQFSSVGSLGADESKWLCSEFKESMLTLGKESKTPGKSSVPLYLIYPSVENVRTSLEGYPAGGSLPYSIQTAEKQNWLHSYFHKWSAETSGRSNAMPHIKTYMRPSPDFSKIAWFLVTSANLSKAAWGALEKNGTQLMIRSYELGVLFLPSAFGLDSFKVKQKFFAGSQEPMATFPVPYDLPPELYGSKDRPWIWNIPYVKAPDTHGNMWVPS
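AlphaScreen read-out: signal falls as enzyme removes the 3' tyrosine-FITC from a 5'-biotinylated DNA oligo (15 nM, 5 min, RT). Enzyme was E. coli-made recombinant Tdp1 at 1 nM, exposed to compound for 15 min beforehand; beads 10 ug/ml, 10 min.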
DT40 TDP1 CPT = growth inhibition of DT40 Tdp1-/-;hTDP1 cells with camptothecin (screen for TDP1 inhibitors) | AID 686979 | 420,000 tested, 12% active | chicken DT40 Tdp1-/-;hTDP1 cells + 20 nM CPT, ATP luminescence, 48 h | Potency, µM (series often up to 46.2 µM), inactives show at the highest dose activity change, negative = growth inhibition, usual class: inhibitors; also: nearly all actives have a fitted effect of over 55% in size
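Chicken DT40 Tdp1-/- cells complemented with human TDP1, 400 cells/well, exposed to compounds plus 20 nM camptothecin for at least 48 h at 37 C; viability read as ATP content by CellTiter-Glo luminescence.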
RORg inh = blocks mouse ROR gamma transcriptional activity; AID 2551; 310,000 tested, 5.4% active; P51450; Potency, µM (top dose mostly 53.6 µM), for the others: at the highest dose activity change, negative = inhibition, hits mostly inhibitors; Drosophila S2 Gal4-RORgamma UAS-luciferase reporter, 20 h; also: nearly all actives have a fitted effect of over 60% in size
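Using a luciferase readout, inhibitors were identified by reduced reporter activity in Drosophila cells coexpressing a copper-inducible Gal4–ROR gamma fusion and UAS-driven Photinus luciferase, incubated 20 hr after 700 uM copper sulfate.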
Gal4-VP16 FLuc = inhibits Gal4-VP16 luciferase reporter, ROR gamma counter-screen | 310,000 tested, 3.5% active | Drosophila S2 Gal4-VP16 UAS-luciferase, luminescence, 20 h | Potency, µM (doses to about 53.6 µM), for the others: at the highest dose activity, negative = inhibition, most hits filed as inhibitors;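 also: Gal4-VP16 expression switched on by copper sulfate through the metallothionein promoter; nearly all actives have a fitted effect of over 50% in size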
The depositor's hits bear a star; ? = inconclusive; · = no result given; ! = a repeat was not active; [ ] = another dose, or the depositor's remark. Hits are enriched below; roughly 19% of the tested compounds scored in any of these assays. Calls follow the shape of the dose curve; as a rule, active = well fitted curve in the direction sought with a large enough effect; inconclusive = small, poorly fitted or top-dose-only effect, or another doubt; inactive = no such curve, though single readings can be large; an effect the other way counts as inactive or inconclusive. % is scaled to controls: 0 for no effect and ±100 for the full control effect; potency is read from the fitted curve at half-maximal effect.

SMILES	TDP1 cell noCPT	TDP1 block	DT40 TDP1 CPT	RORg inh	Gal4-VP16 FLuc
CC(=O)Nc1cccc(-c2ccnc3c2CC(C(=O)NCc2ccco2)O3)c1 (centres undefined)	1.6µM*	·	1.8µM*	·	·
Cc1ccc(C)c(N2CCN(C(=O)C3CCN(Cc4nc(-c5cccc(Cl)c5)oc4C)CC3)CC2)c1	6.5µM*	3%	9.2µM*	·	·
Cc1cc(OC(=O)N(C)C)nn1C(=O)N(C)C	·	6%	·	-1%	4%
COC(=O)[C@@H]1C[C@H]1[C@@H](NP(=O)(c1ccccc1)c1ccccc1)c1ccccc1	?	-3%	21µM*	10µM*	?
Cc1cccc(C)c1Oc1nc(-c2ccccc2)ncc1S(=O)(=O)c1ccccc1	18µM*	-3%	?	?	-1%
COc1cc2c3c(c1OC)Oc1ccc(cc1)C[C@H]1c4c(cc(OC)c(OC)c4Oc4ccc(cc4)C[C@@H]3N(C)CC2)CCN1C	18µM*	2%	16µM*	·	·
COc1ccc(-c2nc3ccc(Br)cn3c2CC(=O)N2CCCC2)cc1OC	?	·	-20%	·	·
COc1ccccc1-n1c(O)c(C=Nc2c(C)n(C)n(-c3ccccc3)c2=O)c(=O)[nH]c1=O	2%	3%	6%	12%	-2%
CC1(C)[C@@H](C=C(Cl)Cl)[C@@H]1C(=O)OCc1c(F)c(F)cc(F)c1F	·	·	·	29%	8%
Cc1cnc(C)c(Nc2nc(C(N)Cc3ccc(C(F)(F)F)cc3)cs2)n1 (centres undefined)	12µM*	·	12µM*	·	·
COC(=O)C1=C(c2ccc(S(C)(=O)=O)cc2)C[C@@H]2CC[C@H]1N2C(=O)NC1CC1	·	·	4%	·	·
COC(=O)[C@H](Cc1ccccc1)N(Cc1ccccc1)S(=O)(=O)N(Cc1ccccc1)[C@@H](Cc1ccccc1)C(=O)OC	12µM*	1%	23µM*	·	·
O=c1[nH]c2ccccc2n1C1CCN(C(CCc2ccccc2)c2nnnn2C2CCCC2)CC1 (centres undefined)	16µM*	·	18µM*	·	·
ClCCN1CCN(c2ccnc3cc(Cl)ccc23)CC1	15µM*	·	13µM*	-18%	-2%
c1ccc(CCCN2CCN(CCOC(c3ccccc3)c3ccccc3)CC2)cc1	13µM*	0%[56.1 µM]	9.2µM*	32µM*	?
COc1ccc(NC(=O)CCc2nc(C3=CCN(Cc4cccc(C)c4)CC3)no2)c(OC)c1	12µM*	5%	16µM*	·	·
COc1cccc(CN2CCN(C(=O)Cc3ccccc3OC)CC2)c1	-28%	3%	0%	·	·
c1ccc2c(c1)CN(Cc1ccc3c(c1)OCO3)Cc1cnnn1-2	10µM*	·	?	·	·
CCC(C)NC(=O)c1c(N)n(CCCOC)c2nc3ccccc3nc12 (centres undefined)	?	-8%	-6%	7%	-11%
C#CCOCCOCCOCCNc1nc(N2CCN(C(=O)CCCCCCCCCCNC(=O)[C@H]([C@@H](C)CC)n3cc(CCCCN=C(N)N)nn3)CC2)nc(N2CCN(C(=O)CCCCCCCCCCNC(=O)[C@H](CO)n3cc(CCCCCN)nn3)CC2)n1	21µM*	15%	15µM*	·	·
CCOC(=O)C1(c2ccccc2)CCN(CC(=O)Nc2cccc3ccccc23)CC1	?	5%	?	22%	-1%
O=c1[nH]c2ccccc2n1C1CCN(C(c2ccccc2)c2nnnn2-c2ccc3c(c2)OCCO3)CC1 (centres undefined)	18µM*	·	18µM*	·	·
COCCCn1c(N)c(C(=O)Nc2sc3c(c2C(=O)OC)CCCC3)c2nc3ccccc3nc21	18µM*	-1%	?	-8%	-5%
COc1ccc(-c2nc(CSCC(=O)N3CCC4(CC3)OCCO4)c(C)o2)cc1OC	-23%	5%	-28%	-8%	-1%
COc1ccc(/C=C/C(=O)c2c(O)n(CCC3=CCCCC3)c(=O)[nH]c2=O)cc1OC	?	·	?	-5%	-1%
SMILES	TDP1 cell noCPT	TDP1 block	DT40 TDP1 CPT	RORg inh	Gal4-VP16 FLuc
CN1CCc2cc(Cl)c(O)cc2[C@H]2c3ccccc3CC[C@@H]21	?	6%	?	4%	-5%
O=C1NC(=O)N(Cc2ccccc2Cl)C(=O)/C1=C/N1CCOCC1	-15%	-2%	-11%	-31%	-5%
CCN(CC)C(=O)c1ccc(NC(=O)CCCSc2ccccc2)cc1	?	1%	-2%	-13%	5%
CC(=O)OC1CC2(O)C3CCC4CC(O)CCC4(C)C3CCC2(C)C1C1=CC(=O)OC1 (centres undefined)	8.2µM*	·	?	·	·
Cc1ccc(C(=O)n2c(N)nc3ccccc32)cc1	?	5%	?	1.6µM*	6.3µM*
CC(NC(C)(C)C)C(=O)c1cccc(Cl)c1 (centres undefined)	16µM*!	5%	-3%	4%	-16%
c1cnc(N2CCNCC2)nc1	1%	2%	-7%	20%	-12%
C[C@]12CC[C@H]3[C@@H](CC[C@]4(O)C[C@@H](O)CC[C@]34C=O)[C@@]1(O)CC[C@@H]2C1=CC(=O)OC1	5.2µM*	·	7.3µM*	·	·
COC(=O)[C@@H]1[C@@H](C(=O)OC)C2(c3ccccc3-c3ccccc32)N(c2ccc(Cl)cc2)N1C#N	2.6µM*	5%	2.6µM*	?	4.5µM*
O=C1CC(N2CCC(n3c(=O)[nH]c4ccccc43)CC2)C(=O)N1Cc1ccccc1 (centres undefined)	-10%	7%	-4%	-29%	?
C[C@]12CCC(=O)C=C1CC[C@@H]1[C@@H]2CC[C@@]2(C)[C@H]1CC[C@]2(C)O	?	5%	?	14%	6%
CCCOP(=O)(OCCC)C(Nc1ccc(C(C)C)cc1)c1ccc([N+](=O)[O-])cc1 (centres undefined)	16µM*	7%	?	10%	?
CNC(=O)ON(C(=O)NC)C1N(C)C(=S)SC1(C)C (centres undefined)	-25%	-2%	?	0%	-1%
CN(C)C(=S)SC(=S)N(C)C	0.84µM*	4%	0.84µM*	6.3µM*	?
ClP(Cl)(Cl)(Cl)Cl	·	·	·	-26%	4%
COC1=CC23CCCN2CCc2cc4c(cc2C3C1O)OCO4 (centres undefined)	?	-8%[56.1 µM]	?	-12%	-3%
COC(=O)[C@@]12CCCCN1[C@H](c1ccc(-c3ccc(Cl)c(Cl)c3)c(OC)c1)[C@H]1C(=O)N(C)C(=O)[C@H]12	16µM*	2%	18µM*	·	·
COc1ccc2c(c1OC)C(=O)OC2C1c2cc3c(cc2CCN1C)OCO3 (centres undefined)	3%	7%[56.1 µM]	0%	19%	20%
C[C@@H]1O[C@H](C[N+](C)(C)C)C[C@@H]1O	-5%	5%	16%	·	·
CC(=O)N1Cc2cnnn2-c2ccccc2C1(C#N)Cc1ccccc1 (centres undefined)	-15%	·	-3%	·	·
Cc1ccc(-n2c(/C=C/c3cccs3)nc3ccccc3c2=O)cc1C	?	10%	?	·	·
